# Experimental data from the supplement of paper PMC4962491.
# Counter-ions that a name gives are not always drawn. ± gives the standard deviation of the averaged measurements. Whole data set: some 1,600 compounds, median “mitochondrial oxygen consumption rate normalised to cell number, Z score over the library” near 0.065, cut for the lowest 2% near -2.2. This excerpt belongs to a sample that is enriched for the lowest values.
# System: FaDu
# Assay: mitochondrial oxygen consumption rate normalised to cell number, Z score over the library; higher = higher oxygen consumption (negative = OCR reduction)
# Conditions: treatment time 24 h; assay medium: 5 mM galactose, 5 mM pyruvate, 4 mM glutamine; 10 µM
# Protocol: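 Primary screen: FaDu cells were incubated 24 h with Pharmakon 1600 / TDI oncology set compounds at 2 or 10 uM. Mitochondrial-specific OCR (basal minus 2 uM antimycin A) was measured on a Seahorse XF96 in assay medium with 5 mM galactose, 5 mM pyruvate and 4 mM glutamine, then corrected for Hoechst cell number and expressed as a Z score […]. Compounds that cut cell number by >66% were excluded. Two repeats.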
row,SMILES,mitochondrial oxygen consumption rate normalised
1,CN(C)CC(c1ccc(O)cc1)C1(O)CCCCC1 (stereo not given),0.524 ± 0.65
2,S=C=Nc1ccc(N=C=S)cc1,0.759 ± 0.026
3,CC(=O)O[C@H]1C(=O)[C@@]2(C)[C@H]([C@H](OC(=O)c3ccccc3)[C@]3(O)C[C@H](OC(=O)[C@H](O)[C@@H](NC(=O)c4ccccc4)c4ccccc4)C(C)=C1C3(C)C)[C@]1(OC(C)=O)CO[C@@H]1C[C@@H]2O,0.221 ± 0.61
4,CC(=O)O[C@H]1C(=O)[C@@]2(C)[C@H]([C@H](OC(=O)c3ccccc3)[C@]3(O)C[C@H](OC(=O)[C@H](O)[C@@H](NC(=O)c4ccccc4)c4ccccc4)C(C)=C1C3(C)C)[C@]1(OC(C)=O)CO[C@@H]1C[C@@H]2O [Paclitaxel],-0.326 ± 0.26
5,CCCCCC(C)N (stereo not given),-0.846 ± 0.93
6,CC#CCn1c(N2CCC[C@@H](N)C2)nc2c1c(=O)n(Cc1nc(C)c3ccccc3n1)c(=O)n2C,0.0591 ± 0.1
7,CCCCC(=O)O[C@H]1CC[C@H]2[C@@H]3CCc4cc(O)ccc4[C@H]3CC[C@]12C,-0.519 ± 0.44
8,CCCCC(CC)COC(=O)CC(C(=O)OCC(CC)CCCC)S(=O)(=O)O (stereo not given),0.149 ± 0.34
9,CCCCC(CC)CN=C(N)N=C(N)NCCCCCCNC(N)=NC(N)=NCC(CC)CCCC (stereo not given),-4.17 ± 0.22
10,CC(=O)Nc1ccc(OC(=O)c2ccccc2O)cc1,-0.337 ± 0.25
11,CC(CCc1ccc(O)cc1)NCC(O)c1ccc(O)cc1 (stereo not given),0.0984 ± 0.26
12,CNNCc1ccc(C(=O)NC(C)C)cc1,0.342 ± 0.2
13,CNNCc1ccc(C(=O)NC(C)C)cc1 [Procarbazine HCl],0.127 ± 0.26
14,C[C@H]1C[C@H]2[C@@H]3CCC4=CC(=O)C=C[C@]4(C)[C@@]3(F)[C@@H](O)C[C@]2(C)[C@@]1(O)C(=O)COP(=O)(O)O,-0.398 ± 0.27
15,CS(=O)(=O)OCCCCOS(C)(=O)=O [Busulfan],0.391 ± 1.2
16,CS(=O)(=O)OCCCCOS(C)(=O)=O,0.716 ± 1.1
17,O=C(Nc1ccc([N+](=O)[O-])cc1Cl)c1cc(Cl)ccc1O,-5.97 ± 0.27
18,NC(=O)c1ccc([N+](=O)[O-])cc1Cl,0.965 ± 0.77
19,O=C(O)COCCN1CCN([C@H](c2ccccc2)c2ccc(Cl)cc2)CC1,-0.965 ± 0.4
20,COc1ccc2nc3cc(Cl)ccc3c(Nc3cc(CN4CCCC4)c(O)c(CN4CCCC4)c3)c2n1,-0.0207 ± 0.29

row,SMILES,mitochondrial oxygen consumption rate normalised
1,COc1cc2c(N3CCN(C(=O)Nc4ccc(OC(C)C)cc4)CC3)ncnc2cc1OCCCN1CCCCC1,0.241 ± 0.61
2,COc1ccc(OC)c(C(O)CNC(=O)CN)c1 (stereo not given),0.934 ± 0.11
3,C[n+]1ccccc1/C=N/O,0.788 ± 0.1
4,Cc1ncc(C[n+]2csc(CCO)c2C)c(N)n1,1.53 ± 0.67
5,CC1(O)CCC(C(C)(C)O)CC1 (stereo not given),0.228 ± 0.62
6,CO[C@@]12[C@H](COC(N)=O)C3=C(C(=O)C(C)=C(N)C3=O)N1C[C@@H]1N[C@@H]12,-2.77 ± 0.14
7,O=C(O)CCC(=O)OC[C@@H](NC(=O)C(Cl)Cl)[C@H](O)c1ccc([N+](=O)[O-])cc1,-1.19 ± 0.7
8,CC1CC(OC(=O)C(O)c2ccccc2)CC(C)(C)C1 (stereo not given),0.62 ± 0.34
9,C[C@@H](c1ncncc1F)[C@](O)(Cn1cncn1)c1ccc(F)cc1F,-0.0277 ± 0.47
10,Cc1cc(N)c2ccccc2[n+]1CCCCCCCCCC[n+]1c(C)cc(N)c2ccccc21,-2.58 ± 0.47
11,O=C1NS(=O)(=O)c2ccccc21,0.156 ± 0.036
12,COC(=O)C(N)CS (stereo not given),0.244 ± 0.32
13,CC(=O)CC(c1ccc([N+](=O)[O-])cc1)c1c(O)c2ccccc2oc1=O (stereo not given),0.325 ± 0.51
14,CCOc1cc(NC(C)=O)ccc1C(=O)OC,-0.0275 ± 0.23
15,CO[C@H](C(=O)[C@@H](O)[C@@H](C)O)[C@@H]1Cc2cc3cc(O[C@H]4C[C@@H](O[C@@H]5C[C@@H](O)[C@H](O)[C@@H](C)O5)[C@H](O)[C@@H](C)O4)c(C)c(O)c3c(O)c2C(=O)[C@H]1O[C@H]1C[C@@H](O[C@@H]2C[C@@H](O)[C@@H](O[C@@H]3C[C@](C)(O)[C@H](O)[C@@H](C)O3)[C@@H](C)O2)[C@H](O)[C@@H](C)O1,-3.768 ± 0.0062
16,CC1CC2C3CCC4=CC(=O)C=CC4(C)C3(F)C(O)CC2(C)C1C(=O)CO (stereo not given),0.242 ± 0.014
17,CC(C)CCCC(C)NC(C)C (stereo not given),0.505 ± 0.85
18,CNC(=O)c1c(I)c(NC(C)=O)c(I)c(C(=O)O)c1I,-0.0805 ± 0.4
19,CN1CCCN=C1/C=C/c1cccc(O)c1,0.441 ± 0.03
20,CCOc1ccc(S(=O)(=O)O)c2cccnc12,0.206 ± 0.45
